High-throughput results: PubChem BioAssay, National Center for Advancing Translational Sciences (NCATS)
An excerpt weighted towards active compounds, which were near 18% of everything screened.
CtBP-E1A blk = blocks the CtBP interaction with E1A; AlphaScreen GST-E1A/His-CtBP binding, 1536-well; active compounds read low; activity change, % (test concentration not listed); hit rate 0.49% among 340,000; in the data active means activity change below about -65%; inconclusive means mostly about -30% to -63%
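Steps: dispense buffer (Tris pH 8.0, NaCl 300 mM, TCEP 1 mM, BSA, Tween 20); add 5X protein mix (GST-E1A, His-CtBP, 125 nM each); pin 23 nL compound; 2 h at 37 °C, dark; add 5X beads (50 ug/mL); 1 h; read.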
DT40 TDP1 no CPT = qHTS for Inhibitors of human tyrosyl-DNA phosphodiesterase 1 (TDP1): qHTS in cells in absence of CPT; DT40 Tdp1-/- hTDP1 cells, no CPT, ATP luminescence, 48 h; Potency, µM (titrated, usually from 46.2 µM), without a hit: at the highest dose activity change, negative = growth inhibition, usual class: inhibitors; hit rate 15% among 420,000; AID 686978, 2013; further: potency means the concentration at half of the fitted maximal effect; nearly all actives have a fitted effect of over 55% in size
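DT40 Tdp1-/-;hTDP1 cells, no CPT (DMSO vehicle only), 400 cells/well; compounds pin-transferred; ≥48 hr, 37 °C; CellTiter-Glo 30 min RT dark, luminescence read.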
TDP1 inh = blocks human tyrosyl-DNA phosphodiesterase 1 | Q9NUW8 | recombinant TDP1, AlphaScreen DNA substrate cleavage | Potency, µM (highest dose often 130 µM), without a hit: top-dose activity change, negative = inhibition, usual class: inhibitors | hit rate 0.28% among 350,000; further: potency means the concentration at half of the fitted maximal effect; nearly all actives have a fitted effect of over 40% in size
Target sequence (Q9NUW8 whole entry, looked up): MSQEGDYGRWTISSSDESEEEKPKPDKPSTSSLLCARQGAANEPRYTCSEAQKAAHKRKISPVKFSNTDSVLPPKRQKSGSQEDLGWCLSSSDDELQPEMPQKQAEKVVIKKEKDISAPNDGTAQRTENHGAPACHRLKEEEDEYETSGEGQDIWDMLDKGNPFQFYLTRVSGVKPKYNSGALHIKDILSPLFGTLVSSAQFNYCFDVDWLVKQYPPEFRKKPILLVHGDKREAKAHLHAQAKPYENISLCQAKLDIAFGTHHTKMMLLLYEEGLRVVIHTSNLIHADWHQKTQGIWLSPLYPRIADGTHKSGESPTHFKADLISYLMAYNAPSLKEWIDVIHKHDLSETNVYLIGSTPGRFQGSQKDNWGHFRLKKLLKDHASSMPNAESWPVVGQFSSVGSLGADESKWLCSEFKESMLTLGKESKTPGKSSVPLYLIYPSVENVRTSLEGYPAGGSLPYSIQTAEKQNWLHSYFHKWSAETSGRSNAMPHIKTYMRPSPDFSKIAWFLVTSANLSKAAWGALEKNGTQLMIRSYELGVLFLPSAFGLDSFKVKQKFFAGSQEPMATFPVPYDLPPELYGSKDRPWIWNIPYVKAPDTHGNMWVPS
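Compounds were preincubated with Tdp1 (1 nM final) for 15 min at room temperature before substrate (15 nM final) started a 5 min reaction; beads (10 ug/ml final) were then added for 10 min before AlphaScreen detection.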
DT40 TDP1 CPT = growth inhibition of DT40 Tdp1-/-;hTDP1 cells with camptothecin (screen for TDP1 inhibitors) | chicken DT40 Tdp1-/-;hTDP1 cells + 20 nM CPT, ATP luminescence, 48 h | Potency, µM (doses to about 46.2 µM), for inactives: at the top dose activity change, negative = growth inhibition, most hits filed as inhibitors | hit rate 12% among 420,000 | AID 686979; further: potency means the concentration at half of the fitted maximal effect; nearly all actives have a fitted effect of over 55% in size
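Chicken DT40 Tdp1-/- cells complemented with human TDP1, 400 cells/well, exposed to compounds plus 20 nM camptothecin for at least 48 h at 37 C; viability read as ATP content by CellTiter-Glo luminescence.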
IL1B secr inh = inhibitors of inflammasome signaling (IL-1 beta secretion); activity change, % at 57.5 µM; THP-1 LPS/ATP IL-1B secretion, AlphaLISA, 16 h; active compounds read low; hit rate 4.7% among 360,000; AID 743279; in the data active means activity change below about -50%; inconclusive means mostly about -30% to -49%
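Secreted IL-1B measured by AlphaLISA bead assay after 16 h compound exposure of THP-1 cells; compounds (final up to 57.5 uM) added 1 h before LPS (250 ng/mL) and ATP (1.25 mM) stimulation; lower signal means less secretion.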
Six1-Eya2 blk = blocks human Six1 binding to Eya2; Q15475+O00167; AlphaScreen GST-Six1/His-Eya2 binding, biochemical; active compounds read low; activity change, % (concentration not given with the values); hit rate 0.56% among 360,000; in the data active means activity change below about -65%; inconclusive means mostly about -30% to -63%
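AlphaScreen luminescence read after one hour at 37 °C in darkness. Pin-transferred compounds met GST-Six1 and His-Eya2 protein (5X stock 250 nM/500 nM) plus glutathione donor and Ni-chelate acceptor beads (5X, 50 ug/mL).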
Starred values were filed as active, the others as inactive; [ ] = another dose, or the depositor's remark. Unless noted, the call rests on the fitted dose curve; in most records, active means well fitted curve in the direction sought with a large enough effect; inconclusive means small, poorly fitted or top-dose-only effect, or another doubt; inactive means no such curve, though single readings can be large; an effect the other way counts as inactive or inconclusive. On the % scale 0 is the no-effect control and ±100 the full control effect.

What do the screens show for `CC(=O)Nc1ccc(NC(=O)CCc2c(C)nc3c(c(C)nn3-c3ccc(C)cc3)c2C)cc1`?
DT40 TDP1 no CPT: inconclusive; TDP1 inh: 0%; DT40 TDP1 CPT: 15µM*

Results for CCOC(=O)c1c(C)[nH]c(C2=NNC(=Nc3ccccc3)SC2)c1C ?
DT40 TDP1 no CPT: 9.2µM*; TDP1 inh: -3%; DT40 TDP1 CPT: 13µM*; IL1B secr inh: -67*; Six1-Eya2 blk: inconclusive

Results for CN(C(=O)CSc1nc2ccccc2n1CC(=O)N(C)C1CCCCC1)c1ccc(F)cc1 ?
DT40 TDP1 no CPT: 29µM*; TDP1 inh: 6%; DT40 TDP1 CPT: inconclusive

How did CCn1c(Cc2ccccc2)nnc1SCC(=O)NC1CCCC1 do in these assays?
CtBP-E1A blk: -8; DT40 TDP1 no CPT: 3%; TDP1 inh: -1%; DT40 TDP1 CPT: 11%; IL1B secr inh: -18; Six1-Eya2 blk: 8

What do the screens show for `CCCC1=C(C(=O)OCC)C(c2ccco2)n2ncnc2N1` (stereo not given)?
DT40 TDP1 no CPT: inconclusive; DT40 TDP1 CPT: -24%; IL1B secr inh: 17; Six1-Eya2 blk: 0

What do the screens show for `Cc1cc(C)c(S(=O)(=O)/N=C2\C=CC(=O)C(Cl)=C2)c(C)c1`?
CtBP-E1A blk: 0; DT40 TDP1 no CPT: -21%; TDP1 inh: 4%; DT40 TDP1 CPT: -16%; IL1B secr inh: 32; Six1-Eya2 blk: -5

How did COc1ccccc1/C=N/NC(=O)CSc1cc(C)nc2ccccc12 do in these assays?
CtBP-E1A blk: -4; DT40 TDP1 no CPT: 8.2µM*; TDP1 inh: 8%; DT40 TDP1 CPT: 7.3µM*; IL1B secr inh: -66*; Six1-Eya2 blk: -7

Results for CC(=O)c1ccc(Nc2cc(C)nc3ccccc23)cc1 ?
CtBP-E1A blk: 1; DT40 TDP1 no CPT: 13µM*; TDP1 inh: 5%; DT40 TDP1 CPT: 12µM*; IL1B secr inh: 7; Six1-Eya2 blk: -3

Results for CCOc1ccccc1/C=C(/NC(=O)c1ccccc1)C(=O)NC(C)c1ccccc1 (stereo not given) ?
CtBP-E1A blk: 5; DT40 TDP1 no CPT: inconclusive; TDP1 inh: -2%; DT40 TDP1 CPT: 23µM*; IL1B secr inh: -24; Six1-Eya2 blk: 6

How did CCOC(=O)CN1NC2(CCC(C(C)(C)C)CC2)NC1=S (stereo not given) do in these assays?
CtBP-E1A blk: -3; DT40 TDP1 no CPT: -4%; TDP1 inh: 9%; DT40 TDP1 CPT: 3%; IL1B secr inh: 6; Six1-Eya2 blk: 5

What do the screens show for `COCc1cc(=O)n2[nH]c(-c3ccsc3-n3c(C)ccc3C)cc2n1`?
CtBP-E1A blk: -4; DT40 TDP1 no CPT: inconclusive; DT40 TDP1 CPT: -16%; IL1B secr inh: -5; Six1-Eya2 blk: inconclusive

What do the screens show for `CN[C@H](C)C(=O)NC[C@H]1O[C@@H](n2cc(C)c(=O)[nH]c2=O)C[C@@H]1O`?
CtBP-E1A blk: -14; DT40 TDP1 no CPT: -89%; DT40 TDP1 CPT: -84%; IL1B secr inh: 36; Six1-Eya2 blk: 42

What do the screens show for `COc1cccc2cc(C(=O)N3CCN(c4ccc(C)cc4C)CC3)c(=O)oc12`?
CtBP-E1A blk: 2; DT40 TDP1 no CPT: inconclusive; TDP1 inh: 7%; DT40 TDP1 CPT: 9%; IL1B secr inh: 9; Six1-Eya2 blk: 0

Results for CC(=O)Nc1ccc2sn(-c3ccccc3)c(=O)c2c1 ?
CtBP-E1A blk: -13; DT40 TDP1 no CPT: 2.1µM*; DT40 TDP1 CPT: 2.1µM*; IL1B secr inh: -102*; Six1-Eya2 blk: 10

What do the screens show for `O=C(CS(=O)(=O)c1ccc(F)cc1)Nc1nnc(-c2cccs2)o1`?
CtBP-E1A blk: -28; DT40 TDP1 no CPT: 1%; DT40 TDP1 CPT: 2%; IL1B secr inh: 3; Six1-Eya2 blk: -16

How did Cc1ccc(-c2cc(C(=O)NCC3(N(C)C)CCCCC3)c3ccccc3n2)o1 do in these assays?
CtBP-E1A blk: -16; DT40 TDP1 no CPT: inconclusive; DT40 TDP1 CPT: -20%; IL1B secr inh: -12; Six1-Eya2 blk: -3

What do the screens show for `CCC(C)C(NC(=O)C1CCC(C)CC1)C(=O)Nc1cc(OC)ccc1OC` (stereo not given)?
CtBP-E1A blk: -7; DT40 TDP1 no CPT: 18µM*; TDP1 inh: 7%; DT40 TDP1 CPT: inconclusive; IL1B secr inh: 1; Six1-Eya2 blk: -7

What do the screens show for `COc1ccc(NC(=O)c2cccc3c2C(=O)N(C2CCCCC2)C3)cc1`?
CtBP-E1A blk: 3; DT40 TDP1 no CPT: 18µM*; TDP1 inh: 1%; DT40 TDP1 CPT: 18µM*; IL1B secr inh: -28; Six1-Eya2 blk: -1

How did CC(C)Cc1nc(N2CCN(C(=O)Cc3ccccc3)CC2)c(C#N)c2c1COC(C)(C)C2 do in these assays?
TDP1 inh: 3%

How did CCOC(=O)c1c(NC(=O)CC)sc(C(=O)N2CCCCC2)c1C do in these assays?
CtBP-E1A blk: -1; DT40 TDP1 no CPT: -13%; TDP1 inh: -3%; DT40 TDP1 CPT: -2%; IL1B secr inh: -8; Six1-Eya2 blk: -1

Results for CCNC(=O)C1CCN(Cc2cc3ccccc3n2Cc2ccc(C)cc2)CC1 ?
DT40 TDP1 no CPT: 21µM*; TDP1 inh: -3%; DT40 TDP1 CPT: 23µM*

Results for COc1ccc(-c2csc(NC(=O)c3cc(=O)c4ccccc4o3)n2)cc1OC ?
DT40 TDP1 no CPT: 5.8µM*; TDP1 inh: 5%; DT40 TDP1 CPT: inconclusive; IL1B secr inh: -19; Six1-Eya2 blk: -3

What do the screens show for `COc1ccccc1NC(=O)N1CCc2[nH]c3ccc(Cl)cc3c2C1`?
CtBP-E1A blk: -13; DT40 TDP1 no CPT: inconclusive; TDP1 inh: 6%; DT40 TDP1 CPT: 21µM*; Six1-Eya2 blk: -6

Results for Oc1ccc(C2CNCc3sccc32)cc1O (stereo not given) ?
CtBP-E1A blk: 2; DT40 TDP1 no CPT: 21µM*; TDP1 inh: 11%[56.1 µM]; DT40 TDP1 CPT: 15µM*; IL1B secr inh: 3; Six1-Eya2 blk: -14

What do the screens show for `COCCNC(=O)C1C(=O)Nc2ccccc2C(=O)N1C1CCCC1` (stereo not given)?
CtBP-E1A blk: 3; DT40 TDP1 no CPT: 7%; DT40 TDP1 CPT: -17%; IL1B secr inh: 7; Six1-Eya2 blk: 2

Results for CCOc1ccc(Nc2ccc([N+](=O)[O-])c3nonc23)cc1 ?
DT40 TDP1 no CPT: 23µM*; TDP1 inh: 14%; DT40 TDP1 CPT: inconclusive; IL1B secr inh: 13; Six1-Eya2 blk: 2

How did Cc1cc(C(=O)CN2C(=O)NC3(CCCCC3)C2=O)c(C)n1-c1ccc2c(c1)OCO2 do in these assays?
CtBP-E1A blk: -11; DT40 TDP1 no CPT: 21µM*; TDP1 inh: 4%; DT40 TDP1 CPT: inconclusive; IL1B secr inh: inconclusive; Six1-Eya2 blk: 0
